Out of some 5,500 compounds screened, about 2,000 (36%) were called active. Roughly 18% stayed inconclusive and do not appear here. Rule as the data show it: active = normalized growth mostly below about 0.91 (no sharp cut-off); inconclusive = no clear call, values can overlap the other calls; inactive = mostly above about 0.92. The list shows a part of the results.
Assay: chemical genetic growth profiling, strain panel (AID 1159580);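 also: tested at 20 µM; growth read once vehicle control cultures reached saturation at 30 °C; 1 = growth at the plate median or of vehicle wells; lower values mean less growth of the strain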
Conditions: growth OD

Measured: normalized growth

C=CC(C)(O)CC/C=C(\C)CCC=C(C)C (stereo not drawn)
active: S. cerevisiae deletion strains, locus YLR221C, strain rsa3, hits give low values 0.9 | S. cerevisiae deletion strains, locus YLR262C, strain YPT6 (second series), hits give low values 0.842 | S. cerevisiae deletion strains, locus YLR320W, strain mms22, hits give low values 0.846 | S. cerevisiae deletion strains, locus YLR357W, strain rsc2, hits give low values 0.81 | S. cerevisiae deletion strains, locus YMR125W, strain sto1, hits give low values 0.828 | S. cerevisiae deletion strains, locus YNL071W, strain lat1, hits give low values 0.85 | S. cerevisiae deletion strains, locus YNL233W, strain BNI4, hits give low values 0.788 | S. cerevisiae deletion strains, locus YNL248C, strain rpa49, hits give low values 0.883 | S. cerevisiae deletion strains, locus YOR001W, strain rrp6, hits give low values 0.887 | S. cerevisiae deletion strains, locus YOR083W, strain WHI5, hits give low values 0.882 | S. cerevisiae deletion strains, locus YOR270C, strain vph1, hits give low values 0.757 | S. cerevisiae deletion strains, locus YPL051W, strain arl3, hits give low values 0.907 | S. cerevisiae deletion strains, locus YPL078C, strain atp4, hits give low values 0.863 | S. cerevisiae deletion strains, locus YPL106C, strain sse1, hits give low values 0.793
inactive: S. cerevisiae deletion strains, locus YKL009W, strain mrt4, hits give low values 0.952 | S. cerevisiae deletion strains, locus YKL068W, hits give low values 0.994 | S. cerevisiae deletion strains, locus YKL085W, strain MDH1 (second series), hits give low values 0.996 | S. cerevisiae deletion strains, locus YKL085W, strain MDH1, hits give low values 0.996 | S. cerevisiae deletion strains, locus YKL160W, strain elf1, hits give low values 0.903 | S. cerevisiae deletion strains, locus YKL190W, strain CNB1, hits give low values 0.97 | S. cerevisiae deletion strains, locus YKR001C, strain vps1, hits give low values 1 | S. cerevisiae deletion strains, locus YKR026C, strain gcn3, hits give low values 0.951 | S. cerevisiae deletion strains, locus YKR091W, strain srl3, hits give low values 0.97 | S. cerevisiae deletion strains, locus YLL001W, strain dnm1, hits give low values 0.978 | S. cerevisiae deletion strains, locus YLL026W, hits give low values 0.972 | S. cerevisiae deletion strains, locus YLL041C, strain sdh2, hits give low values 0.973 | S. cerevisiae deletion strains, locus YLR027C, strain aat2, hits give low values 0.967 | S. cerevisiae deletion strains, locus YLR039C, strain RIC1, hits give low values 0.882 | S. cerevisiae deletion strains, locus YLR058C, strain SHM2, hits give low values 0.949 | S. cerevisiae deletion strains, locus YLR102C, strain apc9, hits give low values 1 | S. cerevisiae deletion strains, locus YLR113W, strain HOG1, hits give low values 0.868 | S. cerevisiae deletion strains, locus YLR258W, strain gsy2, hits give low values 0.966 | S. cerevisiae deletion strains, locus YLR262C, strain YPT6, hits give low values 0.926 | S. cerevisiae deletion strains, locus YLR268W, strain sec22, hits give low values 1 | S. cerevisiae deletion strains, locus YLR330W, strain CHS5, hits give low values 0.925 | S. cerevisiae deletion strains, locus YLR342W, strain FKS1 (second series), hits give low values 0.878 | S. cerevisiae deletion strains, locus YLR342W, strain FKS1, hits give low values 0.974 | S. cerevisiae deletion strains, locus YLR370C, strain arc18, hits give low values 0.921 | S. cerevisiae deletion strains, locus YLR371W, strain rom2, hits give low values 0.962 | S. cerevisiae deletion strains, locus YLR384C, strain iki3, hits give low values 0.98 | S. cerevisiae deletion strains, locus YLR418C, strain cdc73, hits give low values 0.911 | S. cerevisiae deletion strains, locus YML016C, strain PPZ1, hits give low values 0.996 | S. cerevisiae deletion strains, locus YML032C, strain rad52, hits give low values 0.926 | S. cerevisiae deletion strains, locus YML120C, strain ndi1, hits give low values 0.919 | S. cerevisiae deletion strains, locus YML124C, strain tub3, hits give low values 1.01 | S. cerevisiae deletion strains, locus YMR058W, strain fet3, hits give low values 0.95 | S. cerevisiae deletion strains, locus YMR078C, strain ctf18, hits give low values 1.01 | S. cerevisiae deletion strains, locus YMR129W, hits give low values 0.967 | S. cerevisiae deletion strains, locus YMR205C, strain PFK2, hits give low values 0.911 | S. cerevisiae deletion strains, locus YMR223W, strain ubp8, hits give low values 0.957 | S. cerevisiae deletion strains, locus YMR231W, strain pep5, hits give low values 0.999 | S. cerevisiae deletion strains, locus YMR307W, strain GAS1, hits give low values 0.621 | S. cerevisiae deletion strains, locus YNL067W, strain RPL9B, hits give low values 0.943 | S. cerevisiae deletion strains, locus YNL153C, strain GIM3, hits give low values 0.921 | S. cerevisiae deletion strains, locus YNL183C, strain NPR1, hits give low values 0.948 | S. cerevisiae deletion strains, locus YNL209W, strain ssb2, hits give low values 0.977 | S. cerevisiae deletion strains, locus YNL250W, strain rad50, hits give low values 0.994 | S. cerevisiae deletion strains, locus YNL271C, strain bni1, hits give low values 1 | S. cerevisiae deletion strains, locus YNL298W, strain CLA4, hits give low values 0.951 | S. cerevisiae deletion strains, locus YNL307C, strain MCK1, hits give low values 1 | S. cerevisiae deletion strains, locus YNL322C, strain KRE1 (second series), hits give low values 0.993 | S. cerevisiae deletion strains, locus YNR049C, strain mso1, hits give low values 0.966 | S. cerevisiae deletion strains, locus YNR052C, strain pop2, hits give low values 0.933 | S. cerevisiae deletion strains, locus YOL006C, strain TOP1, hits give low values 0.816 | S. cerevisiae deletion strains, locus YOL012C, strain htz1 0.833 | S. cerevisiae deletion strains, locus YOL147C, strain pex11, hits give low values 0.987 | S. cerevisiae deletion strains, locus YOR061W, strain CKA2, hits give low values 0.977 | S. cerevisiae deletion strains, locus YOR069W, strain VPS5, hits give low values 0.984 | S. cerevisiae deletion strains, locus YOR070C, strain gyp1, hits give low values 0.981 | S. cerevisiae deletion strains, locus YOR080W, strain dia2, hits give low values 0.972 | S. cerevisiae deletion strains, locus YOR106W, strain vam3, hits give low values 0.881 | S. cerevisiae deletion strains, locus YOR136W, strain idh2, hits give low values 1.01 | S. cerevisiae deletion strains, locus YOR144C, strain elg1, hits give low values 0.999 | S. cerevisiae deletion strains, locus YOR184W, strain ser1, hits give low values 0.941 | S. cerevisiae deletion strains, locus YOR231W, strain MKK1, hits give low values 0.873 | S. cerevisiae deletion strains, locus YOR265W, strain rbl2, hits give low values 0.983 | S. cerevisiae deletion strains, locus YOR290C, strain snf2, hits give low values 0.875 | S. cerevisiae deletion strains, locus YOR316C, strain cot1, hits give low values 0.997 | S. cerevisiae deletion strains, locus YPL055C, strain LGE1, hits give low values 0.88 | S. cerevisiae deletion strains, locus YPL240C, strain hsp82, hits give low values 0.96 | S. cerevisiae deletion strains, locus YPL241C, strain CIN2, hits give low values 1 | S. cerevisiae deletion strains, locus YPL256C, strain CLN2, hits give low values 0.838 | S. cerevisiae deletion strains, locus YPR119W, strain clb2, hits give low values 1.02 | S. cerevisiae deletion strains, locus YPR141C, strain kar3, hits give low values 1 | S. cerevisiae deletion strains, locus YPR163C, strain tif3, hits give low values 1.02 | S. cerevisiae deletion strains, locus YPR167C, strain met16, hits give low values 0.988 | S. cerevisiae deletion strains, strain wtn01, hits give low values 0.99 | S. cerevisiae strains, strain wild type, hits give low values 0.924

Source: PubChem BioAssay AID1159580 (chemical genetic matrix, 2015)
